Several values for one entry are separate records, joined by “and”; a condition that tells them apart may be missing. Equal values may be shown once. Compounds without any hit were thinned out: in the full panel of roughly 79,000, 15% have a hit. Some compounds were tested as several samples or in several runs, with calls that do not always agree. Activity calls are given as the source filed them. No stated cut-off is given here; in the data, active means growth inhibition above about 70%; inactive means the rest.
What was measured:
[1] = NCI Yeast Anticancer Drug Screen. Data for the rad52 strain (AID 147);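 further: 0% = growth of vehicle-treated control cultures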; conditions: S. cerevisiae rad52 mutant growth inhibition, stronger effect = higher value
Method in brief: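 Vehicle-treated cultures served as the reference for growth inhibition of compound-exposed yeast bearing a DNA repair mutation.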

[2] = NCI Yeast Anticancer Drug Screen. Data for the wt1 strain (AID 149);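 further: 0% = growth of vehicle-treated wt1 cultures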; conditions: S. cerevisiae wt1 strain (SPY 50644) growth inhibition, stronger effect = higher value
Method in brief: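 The wt1 strain was treated with compounds, and growth was compared with vehicle-treated cultures to give inhibition.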

[3] = NCI Yeast Anticancer Drug Screen. Data for the rad50EPP+ strain (AID 151);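 further: 0% = growth of vehicle-treated control cultures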; conditions: S. cerevisiae rad50 mutant strain, stronger effect = higher value
Method in brief: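 In this screen, rad50EPP+ yeast were exposed to compounds. Growth inhibition was scored against vehicle-treated controls.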

[4] = NCI Yeast Anticancer Drug Screen. Data for the mgt1 strain (AID 153); conditions: S. cerevisiae mgt1 mutant growth inhibition, stronger effect = higher value
Method in brief: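 mgt1 strain exposed; growth vs vehicle control recorded as inhibition.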

[5] = NCI Yeast Anticancer Drug Screen. Data for the rad50 strain (AID 155);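 further: 0% = growth of vehicle-only cultures of the same strain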; conditions: S. cerevisiae rad50 strain growth inhibition, stronger effect = higher value
Method in brief: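 Cells are treated with compound, grown, and their growth is then scored against vehicle-only cultures of the same repair-deficient yeast strain.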

[6] = NCI Yeast Anticancer Drug Screen. Data for the mec2-1 strain (AID 157); conditions: S. cerevisiae mec2-1 strain, stronger effect = higher value
Method in brief: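 Vehicle-treated cultures served as reference for growth inhibition of compound-exposed mec2-1 yeast.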

[7] = NCI Yeast Anticancer Drug Screen. Data for the rad14 strain (AID 159);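 further: 0% = growth of vehicle-treated control cultures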; conditions: S. cerevisiae rad14 strain growth inhibition, stronger effect = higher value
Method in brief: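 Readout: yeast growth inhibition, referenced to vehicle-only cultures. Strain bears a defined alteration in DNA damage repair.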

[8] = NCI Yeast Anticancer Drug Screen. Data for the sgs1 mgt1 strain (AID 161);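 further: 0% = growth of cultures given vehicle only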; conditions: S. cerevisiae sgs1 mgt1 strain, stronger effect = higher value
Method in brief: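 Read-out: growth inhibition vs vehicle controls. Cells: mutant yeast strain deficient in DNA damage repair.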

[9] = NCI Yeast Anticancer Drug Screen. Data for the CLN2oe strain (AID 163);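 further: 0% = growth of vehicle-only control cultures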; conditions: S. cerevisiae CLN2oe strain, stronger effect = higher value
Method in brief: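 Inhibition relative to vehicle-treated yeast is reported. Cells: strain with genetic alteration in cell-cycle control, grown with compound.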

[10] = NCI Yeast Anticancer Drug Screen. Data for the cln2 rad14 strain (AID 165);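 further: 0% = growth equal to vehicle treated cultures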; conditions: S. cerevisiae cln2 rad14 strain, stronger effect = higher value
Method in brief: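 Each compound was tested on cln2 rad14 yeast. Inhibition of growth was calculated against vehicle-exposed controls.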

[11] = NCI Yeast Anticancer Drug Screen. Data for the bub3 strain (AID 167); conditions: S. cerevisiae bub3 mutant strain, stronger effect = higher value
Method in brief: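 Part of a panel of yeast mutants defective in DNA damage repair or cell cycle regulation. Each strain is grown with compound, and inhibition is calculated relative to solvent-treated cultures.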

[12] = NCI Yeast Anticancer Drug Screen. Data for the wt2 strain (AID 169);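 further: 0% = growth of vehicle-treated yeast cultures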; conditions: S. cerevisiae wt2 strain growth inhibition, stronger effect = higher value
Method in brief: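 Inhibition of yeast growth was determined after compound treatment, normalised to controls receiving only vehicle.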

[13] = NCI Yeast Anticancer Drug Screen. Data for the mlh1 strain (AID 171);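 further: 0% = growth of vehicle-treated control cultures of the same strain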; conditions: S. cerevisiae mlh1 strain growth inhibition, stronger effect = higher value
Method in brief: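 Vehicle-normalised growth inhibition of a repair- or checkpoint-altered yeast strain following compound treatment.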

[14] = NCI Yeast Anticancer Drug Screen. Data for the sgs1 strain (AID 173);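 further: 0% = growth of vehicle-only control cultures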; conditions: S. cerevisiae sgs1 mutant, stronger effect = higher value
Method in brief: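 Screen format: yeast with repair or checkpoint alterations, compound exposure, growth read relative to vehicle.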

[15] = NCI Yeast Anticancer Drug Screen. Data for the mlh1 rad18 strain (AID 175); conditions: S. cerevisiae mlh1 rad18 strain growth inhibition, stronger effect = higher value
Method in brief: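 Vehicle-treated cultures served as the reference for growth inhibition in a yeast strain carrying DNA damage repair alterations exposed to each compound.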

[16] = NCI Yeast Anticancer Drug Screen. Data for the rad18 strain (AID 177); conditions: S. cerevisiae rad18 mutant growth inhibition, stronger effect = higher value
Method in brief: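 Test articles were incubated with altered yeast defective in DNA damage repair. Results are given as inhibition of growth versus vehicle.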

[17] = at 5.0 µM (retest, dose inferred, filed as 0.5)
[18] = at 50.0 µM (retest, dose inferred, filed as 5.0)

Measured: growth inhibition

CN(C)CCOC1(Cc2ccc(Cl)cc2Cl)CCC(C(C)(C)C)CC1 (stereo unspecified)
inactive: [1]; at 1.2 µM 1% and -3% | [1]; at 3.7 µM 1% and 0% | [2]; at 1.2 µM 0% and -4% | [2]; at 3.7 µM -4% and -6% | [3]; at 1.2 µM -9% and -10% | [3]; at 3.7 µM -50% and -53% | [4]; at 1.2 µM 0% and -3% | [4]; at 3.7 µM 14% and 19% | [5]; at 1.2 µM 1% and -4% | [5]; at 3.7 µM 3% | [5]; [17] 48% and 22% | [6]; at 1.2 µM -5% and -2% | [6]; at 3.7 µM -4% and 5% | [6]; [17] 49% and 21% | [7]; at 1.2 µM -3% and -1% | [7]; at 3.7 µM 11% and 18% | [8]; [17] 64% and 58% | [9]; at 1.2 µM -9% and -8% | [9]; at 3.7 µM -8% | [10]; [17] 40% and 16% | [11]; at 1.2 µM -8% and -3% | [11]; at 3.7 µM 0% and -2% | [11]; [17] 8% and 15% | [12]; at 1.2 µM -1% and -3% | [12]; at 3.7 µM 3% and 8% | [13]; at 1.2 µM 0% and -1% | [13]; at 3.7 µM 6% and 14% | [14]; at 1.2 µM -1% | [14]; at 3.7 µM 11% and 26% | [16]; at 1.2 µM 0% and -4% | [16]; at 3.7 µM 0% and -2%
96% (active) and 68% (inactive): [15]; [17]
active: [1]; at 11.0 µM 99% and 98% | [1]; at 33.0 µM 99% | [1]; at 100.0 µM 99% and 97% | [2]; at 11.0 µM 98% and 86% | [2]; at 33.0 µM 99% | [2]; at 100.0 µM 100% and 99% | [3]; at 11.0 µM 91% and 94% | [3]; at 33.0 µM 98% and 92% | [3]; at 100.0 µM 99% | [4]; at 11.0 µM 99% | [4]; at 33.0 µM 100% and 99% | [4]; at 100.0 µM 100% and 99% | [5]; at 11.0 µM 99% | [5]; at 33.0 µM 99% | [5]; [18] 100% | [5]; at 50.0 µM 98.8% and 99.2% | [5]; at 100.0 µM 99% | [6]; at 11.0 µM 99% | [6]; at 33.0 µM 100% and 99% | [6]; [18] 100% | [6]; at 50.0 µM 99.5% | [6]; at 100.0 µM 100% and 99% | [7]; at 11.0 µM 99% | [7]; at 33.0 µM 99% | [7]; at 100.0 µM 100% and 99% | [8]; [18] 100% | [8]; at 50.0 µM 99.5% and 99.7% | [9]; at 11.0 µM 99% and 81% | [9]; at 33.0 µM 98% | [9]; at 100.0 µM 97% and 99% | [10]; [18] 100% | [10]; at 50.0 µM 99.1% and 97.9% | [11]; at 11.0 µM 99% and 98% | [11]; at 33.0 µM 99% and 98% | [11]; [18] 100% | [11]; at 50.0 µM 99.2% and 95.8% | [11]; at 100.0 µM 99% | [12]; at 11.0 µM 99% | [12]; at 33.0 µM 100% and 99% | [12]; at 100.0 µM 100% | [13]; at 11.0 µM 99% | [13]; at 33.0 µM 100% and 99% | [13]; at 100.0 µM 100% and 99% | [14]; at 11.0 µM 99% | [14]; at 33.0 µM 100% and 99% | [14]; at 100.0 µM 100% and 99% | [15]; [18] 100% and 99% | [15]; at 50.0 µM 99.5% and 99.4% | [16]; at 11.0 µM 99% and 98% | [16]; at 33.0 µM 99% | [16]; at 100.0 µM 99%

O=[n+]1c2ccccc2n([O-])c2cc(Br)ccc21
inactive: [2]; at 1.2 µM 7% | [2]; at 3.7 µM 43% | [4]; at 1.2 µM 5% | [4]; at 3.7 µM 5% | [4]; at 11.0 µM 51% | [6]; at 1.2 µM 18% | [6]; at 3.7 µM 52% | [7]; at 1.2 µM 36% | [7]; at 3.7 µM 56% | [8]; [17] 66% | [9]; at 1.2 µM 6% | [9]; at 3.7 µM 9% | [9]; at 11.0 µM 38% | [10]; [17] 19% | [11]; at 1.2 µM 42% | [11]; at 3.7 µM 63% | [11]; [17] 63% | [12]; at 1.2 µM 47% | [12]; at 3.7 µM 69% | [13]; at 1.2 µM -3% | [13]; at 3.7 µM 19% | [13]; at 11.0 µM 61% | [14]; at 1.2 µM 34% | [14]; at 3.7 µM 39%
active: [1]; at 1.2 µM 94% | [1]; at 3.7 µM 98% | [1]; at 11.0 µM 98% | [1]; at 33.0 µM 98% | [1]; at 100.0 µM 98% | [2]; at 11.0 µM 82% | [2]; at 33.0 µM 99% | [2]; at 100.0 µM 98% | [3]; at 1.2 µM 96% | [3]; at 3.7 µM 98% | [3]; at 11.0 µM 99% | [3]; at 33.0 µM 99% | [3]; at 100.0 µM 97% | [4]; at 33.0 µM 99% | [4]; at 100.0 µM 98% | [5]; at 1.2 µM 86% | [5]; at 3.7 µM 97% | [5]; [17] 96% | [5]; at 11.0 µM 98% | [5]; at 33.0 µM 99% | [5]; [18] 98% | [5]; at 50.0 µM 99.2% | [5]; at 100.0 µM 97% | [6]; [17] 85% | [6]; at 11.0 µM 92% | [6]; at 33.0 µM 99% | [6]; [18] 99% | [6]; at 50.0 µM 99.3% | [6]; at 100.0 µM 98% | [7]; at 11.0 µM 95% | [7]; at 33.0 µM 100% | [7]; at 100.0 µM 98% | [8]; [18] 99% | [8]; at 50.0 µM 99.2% | [9]; at 33.0 µM 99% | [9]; at 100.0 µM 98% | [10]; [18] 99% | [10]; at 50.0 µM 94.6% | [11]; at 11.0 µM 96% | [11]; at 33.0 µM 99% | [11]; [18] 99% | [11]; at 50.0 µM 99.4% | [11]; at 100.0 µM 99% | [12]; at 11.0 µM 99% | [12]; at 33.0 µM 100% | [12]; at 100.0 µM 98% | [13]; at 33.0 µM 99% | [13]; at 100.0 µM 98% | [14]; at 11.0 µM 97% | [14]; at 33.0 µM 99% | [14]; at 100.0 µM 98% | [15]; [17] 87% | [15]; [18] 98% | [15]; at 50.0 µM 99.2% | [16]; at 1.2 µM 84% | [16]; at 3.7 µM 92% | [16]; at 11.0 µM 98% | [16]; at 33.0 µM 99% | [16]; at 100.0 µM 98%

Reference: PubChem BioAssay (NCI)
